Reference: PubChem BioAssay (Tox21)
“And” between values parts separate entries of the source, which are not always exact repeats. Identical values can stand only once. Inconclusive results are not listed. More than one record can exist for a structure, and the calls need not agree. The source made the active and inactive calls. Unless noted, calls come from the whole dose curve; as a rule, active = well fitted curve in the direction sought with a large enough effect in the repeat runs; inconclusive = weak or mixed curves; inactive = no such curve, though single readings can be large; an effect the other way counts as inactive or inconclusive.

Assays:
[1] = A CellTox Green Cytotoxicity Assay to monitor cytotoxicity in HEK293 cells - 32 hour (AID 1224881); note: nearly all actives have a fitted effect of over 40% in size; note: potency is the fitted concentration of half-maximal effect
Outline: (§1)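 Each value comes from one timepoint of a single continuous run in which HEK293 cells with CellTox Green were exposed to compound for up to 40 h at 37 C, dye fluorescence rising with cell death.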

[2] = A CellTox Green Cytotoxicity Assay to monitor cytotoxicity in HepG2 cells - 0 hour (AID 1224882); note: nearly all actives have a fitted effect of over 35% in size
Outline: (§2)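 Continuous culture of HepG2 cells with a membrane-impermeant DNA dye; rising fluorescence marks dead cells. Compound exposure lasted up to 40 h at 37 C, with reads every 8 h from 0 h.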

[3] = A CellTox Green Cytotoxicity Assay to monitor cytotoxicity in HepG2 cells - 32 hour (AID 1224883); note: nearly all actives have a fitted effect of over 50% in size; note: potency is the fitted concentration of half-maximal effect
Outline: as §2

[4] = A CellTox Green Cytotoxicity Assay to monitor cytotoxicity in HEK293 cells - 8 hour (AID 1224884); note: nearly all actives have a fitted effect of over 35% in size; note: potency is the fitted concentration of half-maximal effect
Outline: as §1

[5] = qHTS RealTime-Glo MT Cell Viability Assay in HepG2 cells - 16 hour (AID 1224885); note: nearly all actives have a fitted effect of over 50% in size; note: potency is the fitted concentration of half-maximal effect
Outline: (§3)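 HepG2 cells were seeded at 600 cells/well together with NanoLuc luciferase and a cell-permeant prosubstrate, preincubated 5 h at 37 C/5% CO2, then pin-dosed with compounds in DMSO. Nonlytic luminescence from viable cells was read at each time point.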

[6] = qHTS RealTime-Glo MT Cell Viability Assay in HEK293 cells - 24 hour (AID 1224886); note: nearly all actives have a fitted effect of over 50% in size; note: potency is the fitted concentration of half-maximal effect; for activity change, negative = cytotoxicity: top concentration of the series differs between compounds
Outline: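 HEK293 cells were seeded at 600 cells/well together with NanoLuc luciferase and cell-permeant prosubstrate, preincubated 5 h at 37 C/5% CO2, then given compound in DMSO by pintool. Luminescence from viable-cell prosubstrate reduction was read repeatedly over 40 h.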

[7] = qHTS RealTime-Glo MT Cell Viability Assay in HEK293 cells - 8 hour (AID 1224887); note: nearly all actives have a fitted effect of over 50% in size; note: potency is the fitted concentration of half-maximal effect; for activity change, negative = cytotoxicity: top concentration of the series differs between compounds
Outline: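 qHTS format; HEK293 cells with NanoLuc/prosubstrate reagent, 37 C/5% CO2 for 5 h pre-dosing; compounds 23 nL in DMSO; luminescence at each time point reflects viable cells.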

[8] = A CellTox Green Cytotoxicity Assay to monitor cytotoxicity in HEK293 cells - 16 hour (AID 1224888); note: nearly all actives have a fitted effect of over 35% in size; note: potency is the fitted concentration of half-maximal effect
Outline: as §1

[9] = qHTS RealTime-Glo MT Cell Viability Assay in HepG2 cells - 0 hour (AID 1224889); note: nearly all actives have a fitted effect of over 50% in size
Outline: as §3

[10] = A CellTox Green Cytotoxicity Assay to monitor cytotoxicity in HepG2 cells - 8 hour (AID 1224890); note: nearly all actives have a fitted effect of over 45% in size; note: potency is the fitted concentration of half-maximal effect
Outline: as §2

[11] = qHTS assay to identify small molecule antagonists of the estrogen receptor alpha (ER-alpha) signaling pathway using the BG1 cell line in the presence of 0.1 nM 17-beta-estradiol - cell viability counter screen (AID 1259241); note: nearly all actives have a fitted effect of over 40% in size; note: potency is the fitted concentration of half-maximal effect
Outline: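 The cell line endogenously expresses full-length ER-alpha and carries four EREs driving luciferase. Cells are cultured 5 days hormone-free, treated 22 hr with compounds and 0.1 nM estradiol, then viability is read by fluorescence.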

[12] = qHTS assay to identify small molecule antagonists of the androgen receptor (AR) signaling pathway using the MDA cell line in the presence of 0.5 nM R1881 - cell viability counter screen (AID 1259242); note: nearly all actives have a fitted effect of over 45% in size; note: potency is the fitted concentration of half-maximal effect
Outline: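 Fluorescence from CellTiter-Fluor, which reports protease activity of live cells, was read 30 min after reagent addition to MDA-kb2 cells that had been incubated 16 hr with compound and 0.5 nM R1881.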

[13] = biological target: Androgen receptor (Homo sapiens) (UniProt P10275); experiment: qHTS assay to identify small molecule antagonists of the androgen receptor (AR) signaling pathway using the MDA cell line in the presence of 0.5 nM R1881 (AID 1259243); note: nearly all actives have a fitted effect of over 50% in size; note: potency is the fitted concentration of half-maximal effect
Outline: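 Inhibition of R1881 (0.5 nM final) induced reporter signal was measured in human MDA-kb2 cells; note the MMTV promoter also responds to GR. Exposure lasted 16 hr at 37C.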

[14] = biological target: Estrogen receptor (Homo sapiens) (UniProt P03372); experiment: qHTS assay to identify small molecule antagonists of the estrogen receptor alpha (ER-alpha) signaling pathway using the BG1 cell line in the presence of 0.1 nM 17-beta-estradiol (AID 1259244); note: nearly all actives have a fitted effect of over 50% in size
Outline: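 Quantitative high-throughput screen in VM7Luc4E2 cells: compound plus 0.1 nM E2 (final), 22 h, 37C, 5% CO2; ONE-Glo added, 30 min room temperature, luminescence measured.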

[15] = qHTS assay to identify small molecule HDAC inhibitors (AID 1259364); note: top concentration of the series differs between compounds; nearly all actives have a fitted effect of over 45% in size
Outline: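 Endogenous HDAC class I/II activity was measured in wild-type HCT-116 cells by HDAC-Glo luminescence after 2 h compound treatment.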

[16] = qHTS assay to identify small molecule HDAC inhibitors - cell viability counter screen (AID 1259365)
Outline: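 Viability readout: CellTiter-Glo luminescence. Wild-type HCT-116 cells, 2hr compound treatment following overnight attachment at 37 C.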

[17] = qHTS assay to identify small molecule agonists of the sonic hedgehog signaling (Shh) pathway - cell viability counter screen (AID 1259366); note: nearly all actives have a fitted effect of over 50% in size; note: potency is the fitted concentration of half-maximal effect
Outline: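 Viability measured fluorometrically (CellTiter-Fluor, 1hr, 37C) in 3T3 Gli1-Luc reporter cells after 23hr compound exposure within a 24hr incubation at 37C/5% CO2.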

[18] = qHTS assay to identify small molecule antagonists of the sonic hedgehog signaling (Shh) pathway - cell viability counter screen (AID 1259367); note: nearly all actives have a fitted effect of over 55% in size
Outline: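 Using CellTiter-Fluor, viability of Gli1-Luc reporter 3T3 cells is read by fluorescence in the wells used for the Shh luciferase assay. Treatment lasts 23 hr with conditioned medium, then reagent 1 hr at 37C.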

[19] = qHTS assay to identify small molecule agonists of the sonic hedgehog signaling (Shh) pathway (AID 1259368; calls by dose curve;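 note: NIH/3T3-derived 3T3Gli1-Luc cells carrying a stable Gli1-driven firefly luciferase reporter; series mostly up to about 92 µM; nearly all actives have a fitted effect of over 15% in size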)
Outline: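 Luminescent signal was taken as a measure of Gli1-controlled luciferase expression in stably transfected NIH/3T3-derived cells that had been treated for 24 hr with compounds delivered in DMSO.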
% is set by controls: 0 for no effect and ±100 for the full control effect.

Chain of Estrogen receptor (Homo sapiens) (P03372 whole entry, looked up): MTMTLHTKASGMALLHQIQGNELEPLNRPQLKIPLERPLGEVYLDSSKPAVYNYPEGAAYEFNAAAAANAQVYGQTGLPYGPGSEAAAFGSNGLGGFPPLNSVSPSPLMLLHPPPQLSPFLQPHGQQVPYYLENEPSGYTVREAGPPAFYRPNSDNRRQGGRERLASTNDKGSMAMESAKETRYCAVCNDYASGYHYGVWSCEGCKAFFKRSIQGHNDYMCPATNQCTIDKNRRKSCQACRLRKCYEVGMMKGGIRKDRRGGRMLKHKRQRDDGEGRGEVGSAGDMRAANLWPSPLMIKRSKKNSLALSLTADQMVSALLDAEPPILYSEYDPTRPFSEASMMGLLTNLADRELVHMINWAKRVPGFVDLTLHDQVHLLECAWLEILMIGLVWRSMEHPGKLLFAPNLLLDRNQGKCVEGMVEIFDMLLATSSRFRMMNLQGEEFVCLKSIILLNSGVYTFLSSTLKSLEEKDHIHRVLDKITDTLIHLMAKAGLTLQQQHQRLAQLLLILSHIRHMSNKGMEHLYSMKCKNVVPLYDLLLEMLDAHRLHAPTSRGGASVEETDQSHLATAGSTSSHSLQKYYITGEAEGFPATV
Chain of Androgen receptor (Homo sapiens) (P10275 whole entry, looked up): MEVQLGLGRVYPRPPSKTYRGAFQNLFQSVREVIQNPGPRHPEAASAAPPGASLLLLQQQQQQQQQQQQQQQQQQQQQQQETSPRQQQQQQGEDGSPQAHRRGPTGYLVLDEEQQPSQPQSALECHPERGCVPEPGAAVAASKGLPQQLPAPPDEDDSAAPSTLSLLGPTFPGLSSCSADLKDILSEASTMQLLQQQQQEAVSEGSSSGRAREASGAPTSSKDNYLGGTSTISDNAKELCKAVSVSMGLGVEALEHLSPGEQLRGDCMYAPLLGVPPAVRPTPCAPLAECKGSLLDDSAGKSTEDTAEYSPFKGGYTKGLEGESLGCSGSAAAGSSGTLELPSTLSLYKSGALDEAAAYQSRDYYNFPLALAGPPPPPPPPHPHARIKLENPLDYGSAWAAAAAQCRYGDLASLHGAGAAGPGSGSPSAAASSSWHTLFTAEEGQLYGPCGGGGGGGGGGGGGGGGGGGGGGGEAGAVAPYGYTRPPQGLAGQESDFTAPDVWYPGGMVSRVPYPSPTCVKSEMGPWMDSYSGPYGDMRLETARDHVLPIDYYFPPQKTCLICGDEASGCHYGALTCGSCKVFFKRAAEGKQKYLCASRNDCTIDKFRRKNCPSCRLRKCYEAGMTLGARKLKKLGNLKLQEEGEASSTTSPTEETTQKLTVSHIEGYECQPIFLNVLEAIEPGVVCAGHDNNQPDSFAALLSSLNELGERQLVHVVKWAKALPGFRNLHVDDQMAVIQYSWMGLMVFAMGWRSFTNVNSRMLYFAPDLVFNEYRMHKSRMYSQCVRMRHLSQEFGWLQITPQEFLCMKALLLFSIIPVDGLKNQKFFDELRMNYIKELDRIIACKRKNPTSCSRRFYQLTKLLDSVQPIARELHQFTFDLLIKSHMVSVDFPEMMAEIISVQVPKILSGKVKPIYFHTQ

N#Cc1ccc(O)cc1
inactive: Potency [1] | Potency [2] | Potency [3] | Potency [4] | Potency [5] | Potency [6] | Potency [7] | Potency [8] | Potency [9] | Potency [10] | Potency [11] | Potency [12] | Potency [13] | Potency [14] | Potency [15] | Potency [16] | Potency [17] | Potency [18]

CC(c1ccc(O)cc1)c1ccc(O)cc1
inactive: Potency [1] | Potency [2] | Potency [3] | Potency [4] | Potency [5] | Potency [7] | Potency [8] | Potency [9] | Potency [10] | Potency [11] | Potency [12] | Potency [14] | Potency [15] | Potency [16] | Potency [18] | Potency [19]
45.9 µM (active) and inactive: Potency [6]
inactive and 61.1 µM (active): Potency [17]

CCc1ccccc1C
inactive: Potency [1] | Potency [2] | Potency [3] | Potency [4] | Potency [5] | Potency [6] | Potency [7] | Potency [8] | Potency [9] | Potency [10] | Potency [11] | Potency [12] | Potency [13] | Potency [14] | Potency [15] | Potency [16] | Potency [17] | Potency [18] | Potency [19]

C[CH2][Hg][N]1C(=O)C2C(C1=O)C1(Cl)C(Cl)=C(Cl)C2(Cl)C1(Cl)Cl (stereo not drawn)
inactive: cytotoxicity [2] 1.33% [at 15.8 µM] | activity change, negative = cytotoxicity [9] -6.6% [at 15.8 µM] | activity change, negative = cytotoxicity [16] -3.87% [at 19 µM] | activity change [19] -11.5% [at 18.9 µM, stronger effect = higher value]
active: Potency [1] 4.65 µM | Potency [3] 8.27 µM | Potency [4] 4.65 µM | Potency [5] 6.57 µM | Potency [6] 2.33 µM | Potency [7] 3.69 µM | Potency [8] 4.65 µM | Potency [10] 8.27 µM | Potency [11] 13 µM | Potency [12] 13 µM | Potency [13] 7.3 µM | Potency [17] 7.3 µM

C=COCCCl
inactive: Potency [1] | Potency [2] | Potency [3] | Potency [4] | Potency [5] | Potency [6] | Potency [7] | Potency [8] | Potency [9] | Potency [10] | Potency [11] | Potency [12] | Potency [13] | Potency [14] | Potency [15] | Potency [16] | Potency [17] | Potency [18] | Potency [19]

Cc1cccc(OP(=O)(Oc2cccc(C)c2)Oc2cccc(C)c2)c1
inactive: Potency [1] | Potency [2] | Potency [3] | Potency [4] | Potency [5] | Potency [6] | Potency [7] | Potency [8] | Potency [9] | Potency [10] | Potency [11] | Potency [12] | Potency [13] | Potency [15] | Potency [16] | Potency [17] | Potency [18] | Potency [19]
